Reference: PubChem BioAssay AID463173 (ICCB-Longwood Screening Facility, Harvard Medical School, 2010)
Out of some 52,000 compounds screened, about 4,300 (8.3%) were called active. No stated cut-off is given here; in the data, active means survival mostly below about 52% (no sharp cut-off); inactive means mostly above about 56%. Many of the other results were omitted from the sample, so actives are more common in it than they were.

Tested on: DeltatarO mutant
Test: S. aureus survival, RN4220 and DeltatarO strains – OD600, teichoic acid synthesis inhibitors, primary screen (AID 463173)
Settings: S. aureus RN4220 wild type/DeltatarO growth, OD600, 18 h, stronger effect = lower value, screened at 18.75 µg/mL (by protocol)

SMILES	survival
Cc1cc(Nc2ccccc2C)c2cccc(C)c2n1	62% (inactive)
CSc1ncc(C(=O)NCc2ccc(F)cc2)c(-c2ccccc2)n1	95% (inactive)
CCc1ccc(NC(=O)C(=O)NCC(c2cccnc2)N2CCc3ccccc3C2)cc1 (configuration not stated)	64% (inactive)
Cn1c(SCC(=O)N2CCCc3ccccc32)nnc1-c1ccccc1N	92% (inactive)
Cc1nc(CC(=O)Nc2ccc(N(C)C)cc2)cs1	45% (active)
Cc1ccc(C)c(N2CCN(C(=O)c3cc4ccc5cccnc5c4[nH]3)CC2)c1	95% (inactive)
COc1ccccc1-c1noc(-c2ccc(NCc3ccco3)c([N+](=O)[O-])c2)n1	97% (inactive)
COc1ccc(C)cc1NC(=O)CN1C(=O)CCc2cc(S(=O)(=O)N3CCOCC3)ccc21	94% (inactive)
CSc1nc(N)c(C#N)c(C(C)C)c1C#N	75% (inactive)
COc1ccc(NC(=O)c2cc3c(=O)n(Cc4cccs4)ccc3nc2C)cc1	75% (inactive)
O=C(CCn1c(=O)c2cccn2c2cccnc21)NCc1ccccc1F	100% (inactive)
Cn1ccnc1SCC(=O)Nc1cc(Cl)ccc1Cl	68% (inactive)
COc1ccc2oc(=O)cc(CN3CCN(C(=O)c4ccccc4Br)CC3)c2c1	44% (active)
O=S(=O)(c1ccccc1)c1nnn2c1nc(NCc1cccs1)c1sccc12	87% (inactive)
CC1CCN(S(=O)(=O)c2ccc3c(c2)CCN3)CC1	102% (inactive)
CCc1ccc(NC(=O)CC(c2cc(OC)c(OC)c(OC)c2)N2Cc3ccccc3C2=O)cc1 (configuration not stated)	79% (inactive)
CN(C)c1ccc(NC(=O)CSc2nc(-c3ccco3)cc(C(F)(F)F)n2)cc1	65% (inactive)
Cc1ccc(S(=O)(=O)c2nc(-c3cccc(Br)c3)oc2N2CCCCCC2)cc1	45% (active)
CC1(C)CC(=O)C=C(NCC(O)c2ccccc2)C1 (configuration not stated)	102% (inactive)
COc1cccc(C(=O)NCC(c2ccc(N(C)C)cc2)N2CCc3ccccc32)c1 (configuration not stated)	144% (inactive)
CCN1CCN(CCCNC(=O)c2ccc3c(c2)sc2nc(-c4ccc(C)cc4)cn23)CC1	26% (active)
O=C(O)CCc1ccco1	98% (inactive)

SMILES	survival
Cc1ccccc1OCc1nc2ccccc2n1Cc1ccccc1Cl	0% (active)
Cc1ccc(-n2c(C)cc(/C=C(\C#N)C(=O)Nc3ccc(C)c(C)c3)c2C)cc1	48% (inactive)
Cc1cccc(C(=O)NCCc2nc3ccccc3n2CCC(C)C)c1	99% (inactive)
COc1ccc(C(=O)N(Cc2ccco2)Cc2ccco2)cc1	58% (inactive)
Cc1nc2nc(NCc3cccc(Br)c3)[nH]n2c(=O)c1Cc1ccccc1	54% (inactive)
CCOc1cccc2cc(-c3nc4ccc(C(=O)O)cc4[nH]3)c(=O)oc12	69% (inactive)
Cc1ccc(N(CC(=O)N2CCN(c3cccc(Cl)c3)CC2)S(=O)(=O)c2c(C)noc2C)cc1	73% (inactive)
NS(=O)(=O)c1ccc(NC(=O)C2CCCO2)cc1 (configuration not stated)	95% (inactive)
COc1ccc(OC)c(NC(=O)CCn2cnnn2)c1	80% (inactive)
CCOC(=O)c1ccc(CN(Cc2ccc(F)cc2)S(=O)(=O)c2ccc(F)c(C(=O)Nc3ccc(Cl)cc3F)c2)cc1	79% (inactive)
CC(NC(=O)c1ccc2c(c1)CCN2S(=O)(=O)c1ccc(Cl)cc1)c1ccccc1 (configuration not stated)	67% (inactive)
Cc1ccc(C)c(S(=O)(=O)c2nnn3c2nc(Nc2ccc(C)c(C)c2)c2sccc23)c1	77% (inactive)
Cc1ccc(N(C(=O)c2ccco2)C(C(=O)NC2CCCC2)c2ccc(N(C)C)cc2)c(C)c1 (configuration not stated)	93% (inactive)
CCc1ccc(NC(=O)CSC2=Nc3ccccc3C3=NC(CCC(=O)NCCc4ccccc4)C(=O)N23)cc1 (configuration not stated)	81% (inactive)
CCOc1ccccc1CNC(=O)c1cccn1-c1nnc(N2CCCCC2)s1	131% (inactive)
CC(C)(C)C(=O)NC1CC(=O)N(c2ccc3c(c2)OCCO3)C1 (configuration not stated)	125% (inactive)
CCc1ccccc1NC(=O)c1cnc(N2CCCCC2)c2ccccc12	96% (inactive)
O=C(/C=C/c1ccccc1)Nc1cc(-c2nc3cc(Cl)ccc3o2)ccc1Cl	46% (active)
Cc1c(C(=O)N(Cc2cccc(Cl)c2)Cc2ccco2)oc2ccccc12	40% (active)
CN1CCN(C(CNC(=O)C(=O)Nc2ccc(Cl)cc2)c2cccnc2)CC1 (configuration not stated)	86% (inactive)
COc1cccc(CNC(=O)Cn2c(C)c3cnn(-c4ccccc4)c(=O)c3c2C)c1	94% (inactive)
CN1CCN(C2(CNC(=O)c3ccc([N+](=O)[O-])cc3)CCCCC2)CC1	102% (inactive)

SMILES	survival
Cc1nc2sc(C(N)=O)c(N)c2c(-c2ccc(Br)cc2)c1C(=O)Nc1ccc(Cl)cc1	10% (active)
Cc1cc(C)cc(-n2c(SCC(=O)N3CCCCCC3)nc3c([nH]c4ccccc43)c2=O)c1	94% (inactive)
CCn1cc2nc(SCC(=O)Nc3ccc(C)cc3)n(Cc3ccc(C)cc3)c(=O)c2n1	69% (inactive)
CCN(c1ccccc1)S(=O)(=O)c1nnc(NC(=O)COc2ccc(OC)cc2)s1	55% (inactive)
CCOc1ccc(NC(=O)c2ccc3c(=O)n4c(nc3c2)CCCCC4)cc1	139% (inactive)
COc1ccc(C(=O)N2CC(=O)Nc3ccc(Br)cc3C2c2ccc(F)cc2)cc1OC (configuration not stated)	48% (inactive)
Cc1ccc(Nc2sc(C(=O)c3ccc(F)cc3)c(N)c2S(=O)(=O)c2ccc(C)cc2)cc1	116% (inactive)
Cc1ccc(NC(=O)Cn2nc(-c3ccncc3)ccc2=O)cc1Cl	120% (inactive)
CSc1ncc(C(=O)NCc2ccc(C)cc2)c(C)n1	69% (inactive)
Cc1ccc(CCNc2nc3c(S(=O)(=O)c4ccccc4)nnn3c3ccsc23)cc1	62% (active)
Cc1ccc(-n2cc(C(=O)Oc3cccc(C)c3)c3ccccc3c2=O)cc1	69% (inactive)
Cc1ccc(-c2nn3c(-c4ccccc4)nnc3c3ccccc23)cc1	86% (inactive)
COc1cc(Cl)c(NC(=O)CN(C)S(=O)(=O)c2ccc3c(c2)CCCC(=O)N3)c(OC)c1	83% (inactive)
Cc1cccc(Cc2cnc(NC(=O)C3Cc4ccc(C)cc4C(=O)O3)s2)c1 (configuration not stated)	85% (inactive)
CCOC(=O)c1scc(-c2ccc(C)cc2)c1S(=O)(=O)Nc1cc(Cl)ccc1OC	-5% (active)
COc1ccc(Cc2nc3ccc(C(=O)NCCc4ccc(Cl)cc4)cc3o2)cc1	75% (inactive)
CCN(CC)c1ccc(NC(=O)c2ccccc2F)cc1	63% (active)
Cc1cccc(NC(=O)CCN2CCC(C)CC2)c1	91% (inactive)
Cc1nnc2c(Nc3cccc(O)c3)nc3ccccc3n12	68% (inactive)
O=C(c1ccc2c(c1)OCO2)c1cn(Cc2ccc(F)cc2)c2ccccc2c1=O	68% (inactive)
COc1ccc(Cl)cc1NC(=O)c1ccc2c(c1)CCN2S(C)(=O)=O	81% (inactive)
CCCCOc1ccc(C2=NC(c3ccncc3)=Nc3ccc(Br)cc3N2)cc1	12% (active)

SMILES	survival
Cc1cccc(CCNC(=O)C2CCC(CNS(=O)(=O)c3ccccc3)CC2)c1 (configuration not stated)	77% (inactive)
CCOC(=O)c1c(C)[nH]c(C)c1S(=O)(=O)N(C)CC(=O)Nc1cccc(Cl)c1C	73% (inactive)
COc1ccccc1N1CCN(C(=O)CCS(=O)(=O)c2cc(Br)cc3c2N(C(=O)C2CC2)CC3)CC1	83% (inactive)
COc1ccccc1C(=O)Nc1cccc(C(=O)OCc2cc(=O)n3c4c(sc3n2)CCCC4)c1	92% (inactive)
CCn1cc(C(=O)N2CCN(c3ccccc3F)CC2)c(=O)c2cc(S(=O)(=O)N(C)C)ccc21	122% (inactive)
CC(C)Cn1c(-c2ccc(S(=O)(=O)N3CCCC3)cc2)csc1=Nc1ccccc1	58% (inactive)
Cc1nc2ccn(Cc3ccccc3)c(=O)c2cc1C(=O)N1CCN(c2ccc(F)cc2)CC1	95% (inactive)
COc1ccc(-c2cc(C(=O)Nc3c(C)nn(Cc4ccc(F)cc4)c3C)no2)cc1OC	59% (inactive)
Cc1nnc(NC(=O)CSc2nccn2-c2ccc(Cl)cc2)s1	104% (inactive)
CCN(CC)c1cc(C)nc2nc(-c3ccc(C)cc3)nn12	43% (active)
COc1ccc(N2CCN(S(=O)(=O)c3ccc(CC(C)C)cc3)CC2)cc1	56% (active)
Cc1ccc(CNC(=O)c2c3c(nc4ccccc24)C(=O)N(C2CCCCC2)C3)cc1	91% (inactive)
O=S(=O)(NCCc1csc2nc(-c3ccccc3)nn12)c1cccs1	72% (inactive)
CCc1cccc(C)c1NC(=O)C1CCN(S(=O)(=O)Cc2ccccc2)CC1	84% (inactive)
COc1cccc2cc(-c3nc4ccc(C)cc4[nH]3)c(=O)oc12	98% (inactive)
Cc1ccccc1NC(=O)/C(C#N)=C/c1ccc(Cl)cc1Cl	32% (active)
O=C(CSc1nnc(Cc2ccccc2)o1)N(c1ccccc1)c1ccccc1	78% (inactive)
CCOC(=O)Cn1c(=O)oc2cc(S(=O)(=O)N3CCN(c4cccc(Cl)c4)CC3)ccc21	65% (inactive)
O=C1c2[nH]nc(-c3ccccc3O)c2C(c2cccc(OCc3ccccc3)c2)N1CCO (configuration not stated)	67% (inactive)
CCOC(=O)c1ccccc1NC(=O)CSc1nccn1Cc1ccco1	75% (inactive)
Cc1cc(N2CCOCC2)cc(C)[n+]1[O-]	90% (inactive)
